VDR inhibitor – vitamin D3 receptor (human) inhibition. VDR-SRC2-3 peptide fluorescence polarization, 2 h. Potency, µM, without a hit: max response, negative = inhibition, actives largely listed as inhibitors. hit rate 0.93% among 400,000; further: on the % scale 0 is the no-effect control and ±100 the full control effect
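Reagent solutions, kept cold and dark, are dispensed first; compounds are then pinned in at 23 nl, plates briefly spun, and incubated 2 h at ambient temperature. Inhibition of VDR–SRC2-3 peptide binding is read by fluorescence polarization.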
KAT2A inh – blocks human GCN5L2 histone acetyltransferase; Q92830; GCN5L2 HAT assay, ThioGlo1 CoA-SH fluorescence; Potency, µM (top dose mostly 58.9 µM), inactives show at the highest dose activity change, negative = inhibition, actives largely listed as inhibitors; hit rate 0.21% among 390,000; AID 504327; further: on the % scale 0 is the no-effect control and ±100 the full control effect
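Fluorescence readout, Ex340nm/Em540nm: ThioGlo1 (50uM final) reacts with free CoA thiol released as 20nM GCN5L2 acetylates H3(1-25) peptide (75uM) using acetyl-CoA (70uM). Compound and enzyme sat 15 min beforehand; 20 min room-temperature reaction.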
USP1 inh – inhibitors of human USP1/UAF1 deubiquitinase | O94782 | recombinant USP1/UAF1, Ub-Rhodamine cleavage fluorescence | Potency, µM (doses to about 57.1 µM), for inactives: at the highest dose activity change, negative = inhibition, actives largely listed as inhibitors | hit rate 0.23% among 390,000; further: on the % scale 0 is the no-effect control and ±100 the full control effect; nearly all actives have a fitted effect of over 60% in size
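1 nM enzyme complex + cpd, 15 min RT; start with Ub-Rho 150nM final; kinetic fluorescence ex 480/em 540, 6 reads q60 s. Buffer 50mM HEPES pH 7.8, 0.5mM EDTA, 0.1 mg/ml BSA, 1mM TCEP, 0.01% Tween-20.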
TSG101-PTAP inh – blocks PTAP/TSG101 interaction to inhibit HIV-1 budding; Fluorescence polarization, FITC-PTAP peptide / Tsg101 binding; Potency, µM (doses to about 115 µM), for the others: at the highest dose activity change, negative = inhibition, hits mostly inhibitors; 340,000 tested, under 10 active; active means well fitted inhibition curve with a large enough effect in the main read-out, with a control signal flat, not every such curve was filed as active; inconclusive means small, poorly fitted or top-dose-only effect, or effect the other way, or a change in a side signal; inactive means no such curve, though single readings can be large or run the other way; further: % of control where 0% means no effect
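Fluorescence polarization binding of Tsg101 binding domain (10 uM final) to FITC-labeled PTAP peptide (50 nM final) in HEPES pH 7.5 buffer with NaCl, Tween 20, EDTA, TCEP. Compounds added before peptide; binding 20 min at RT.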
PLK1 PBD inh – inhibitors of human PLK1 polo-box domain binding | P53350 | Plk1 PBD binding of FITC phosphopeptide, fluorescence polarization | Potency, µM, inactives show max response, negative = inhibition, most hits filed as inhibitors | hit rate 2.8% among 360,000 | AID 720504; further: series mostly up to about 57 µM; on the % scale 0 is the no-effect control and ±100 the full control effect; nearly all actives have a fitted effect of over 65% in size
Target sequence (P53350 whole entry, looked up, the tested form may be a part): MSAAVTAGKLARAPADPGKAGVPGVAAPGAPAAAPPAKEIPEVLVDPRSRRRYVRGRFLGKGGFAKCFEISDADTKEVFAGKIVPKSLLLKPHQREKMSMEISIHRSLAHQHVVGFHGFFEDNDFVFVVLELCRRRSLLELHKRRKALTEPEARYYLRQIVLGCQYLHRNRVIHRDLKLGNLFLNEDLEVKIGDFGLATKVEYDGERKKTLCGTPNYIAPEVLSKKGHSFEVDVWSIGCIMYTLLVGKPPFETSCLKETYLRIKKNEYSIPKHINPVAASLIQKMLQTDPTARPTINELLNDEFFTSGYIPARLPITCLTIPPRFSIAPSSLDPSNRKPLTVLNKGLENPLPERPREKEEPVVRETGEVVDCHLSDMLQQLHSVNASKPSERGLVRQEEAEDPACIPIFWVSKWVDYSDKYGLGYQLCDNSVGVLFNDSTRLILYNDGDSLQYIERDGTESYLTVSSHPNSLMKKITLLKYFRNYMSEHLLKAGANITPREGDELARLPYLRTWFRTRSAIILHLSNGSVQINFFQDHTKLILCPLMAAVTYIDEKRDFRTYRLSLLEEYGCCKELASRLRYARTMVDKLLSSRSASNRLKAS
Numbers without * were called inactive; u = inconclusive; x = no result given; ! = repeats disagree; [ ] = dose if it differs, or a comment. This is a sample that favours compounds with a hit; in the whole collection about 3% have one here. Unless noted, the call rests on the fitted dose curve; in most records, active means well fitted curve in the direction sought with a large enough effect; inconclusive means small, poorly fitted or top-dose-only effect, or another doubt; inactive means no such curve, though single readings can be large; an effect the other way counts as inactive or inconclusive. Potency means the concentration at half of the fitted maximal effect.

SMILES	VDR inhibitor	KAT2A inh	USP1 inh	TSG101-PTAP inh	PLK1 PBD inh
NNC(=O)CCn1nnc2ccccc21	-7%	-4%	-18%	-3%	-3%
Cc1ccc2c(c1)c(=O)c(C(=O)c1ccc3c(c1)OCO3)cn2Cc1cccc(F)c1	6%	-3%	-20%	x	x
COc1cc2c3nnc(-c4ccccc4)c-3cn(Cc3ccc(F)cc3)c2cc1OC	13%	-6%	-20%	-6%	-9%
CC1CCCCC1NC(=O)CSc1nncs1 (stereo unspecified)	1%	3%	-6%	1%	-3%
O=C(CCc1ccc(S(=O)(=O)NC2CCCCC2)cc1)NCc1ccc(Cl)cc1	2%	-3%	-8%	1%	-5%
O=C(O)CN1C(=O)/C(=C\c2ccccc2OCc2ccc(Cl)cc2)SC1=S	u	-20%	u	-6%	30µM*
Cc1cc(-c2nnc(SCC(=O)Nc3ccccc3C(F)(F)F)n2N)n[nH]1	u	-4%	-12%	-2%	6µM*
CC(=O)Nc1nc(-c2cccc3ccccc23)cs1	25µM*	-5%	-13%	-6%	3.8µM*
CCn1nc(C(=O)OCC(=O)Nc2nc(-c3ccc(OC)cc3)cs2)c2ccccc2c1=O	-6%	-6%	-31%	-8%	27µM*
COC(=O)CCC/C=C1/SCC(NC(=O)c2ccccc2)C1NC(C)=O (stereo unspecified)	9%	-1%	-14%	-1%	-2%
CC[C@@H]1C=C(C(=O)O)[C@H](c2ccc(Cl)cc2)N1S(=O)(=O)c1ccc(C)cc1	-10%	1%	-17%	-1%	-1%
S=C1NC2=C(CCC/C2=C\c2ccccc2)C(c2ccccc2)N1 (stereo unspecified)	89µM*	1%	-13%	0%	u
O=C(Cn1nc(C(=O)O)c2ccccc2c1=O)NCc1ccco1	-21%	-5%	-1%	-3%	21µM*
CCCN(C(=O)CCc1nc(-c2ccc(OC)cc2)no1)c1ccccc1F	1%	-12%	u	x	x
CCOC(=O)c1c(-c2ccc(C)cc2)csc1NC(=O)C1CC=CCC1C(=O)O (stereo unspecified)	u	-30%	-1%	-15%	27µM*
O=[N+]([O-])c1ccc(Nc2ccccn2)c([N+](=O)[O-])c1	9%	-29%	2%	0%	-16%
C(=C\c1ccncc1)/c1ccncc1	-11%	0%	-3%	0%	-29%
CCOc1ccccc1NC(=O)C(=O)NCCC1=CCCCC1	-3%	-1%	-15%	-1%	27µM*
Cc1nc(Nc2ccc(Cl)c(Cl)c2)sc1C(=O)Nc1ccccc1	u	-15%	-11%	-8%	27µM*
O=C(Oc1ccc(N(Cc2cccs2)C2=NS(=O)(=O)c3ccccc32)cc1)c1ccco1	9%	-15%	-17%	-2%	-4%
COc1ccc([C@]23Cc4cc(C#N)ccc4[C@H](O2)c2c(cc(C)n(Cc4ccccc4)c2=O)O3)cc1	x	-5%[12.7 µM]	x	x	x
CC(C)[C@@H]1Cc2[nH][nH]c(=O)c2[C@H](c2ccc(F)cc2)O1	x	x	x	x	24µM*
CC(C(=O)Nc1ccccc1-c1ccccc1)N(C)Cc1nc2ccccc2c(=O)[nH]1 (stereo unspecified)	u	2%	-1%	1%	6.7µM*
COc1cc(O)cc(/C=C/c2ccccc2)c1	8%	-7%	-16%	-7%	-18%
C/C(Cc1ccccc1)=N\NC(=O)CNC(=O)c1ccc(Br)cc1	-12%	-5%	-11%	-14%	27µM*
COc1cccc(C(=O)N(C)CC2CCN(CCc3cccc(C(F)(F)F)c3)CC2)c1	-11%	-2%	-13%	0%	1%
COc1ccc(-c2cc(C(=O)NCCN3CCOCC3)c3ccccc3n2)cc1	15%	-22%	-3%	-3%	-2%
